VACV mCherry inh = inhibitors of vaccinia virus infection (mCherry reporter signal); Vaccinia virus mCherry reporter infection, fluorescence; Potency, µM (series often up to 36.5 µM), usual class: inhibitors; 310,000 tested, 0.63% active; calls by dose curve; tested in A549 cells; note: nearly all actives have a fitted effect of over 35% in size
Tb PYK inh = T. brucei pyruvate kinase inhibition; Q57TT1; TbPYK enzyme, Kinase-Glo Plus ATP luminescence, 45 min; Potency, µM (titrated, usually from 76.8 µM), most hits filed as inhibitors; 410,000 tested, 0.12% active; note: nearly all actives have a fitted effect of over 50% in size
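ADP (130 uM final) triggers the TbPYK reaction after compound addition; incubation is 45 min at room temperature. Kinase-Glo Plus is then added and luminescence imaged. Normalized data are fitted to concentration-effect curves.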
LmPK inhibitor = LmPK (Leishmania mexicana) enzyme inhibition. 290,000 tested, 0.37% active. AID 1721. purified LmPK, Kinase-Glo ATP luminescence, 1 h. Q27686. Potency, µM (doses to about 57.5 µM), hits mostly inhibitors
Target sequence (Q27686 whole entry, looked up): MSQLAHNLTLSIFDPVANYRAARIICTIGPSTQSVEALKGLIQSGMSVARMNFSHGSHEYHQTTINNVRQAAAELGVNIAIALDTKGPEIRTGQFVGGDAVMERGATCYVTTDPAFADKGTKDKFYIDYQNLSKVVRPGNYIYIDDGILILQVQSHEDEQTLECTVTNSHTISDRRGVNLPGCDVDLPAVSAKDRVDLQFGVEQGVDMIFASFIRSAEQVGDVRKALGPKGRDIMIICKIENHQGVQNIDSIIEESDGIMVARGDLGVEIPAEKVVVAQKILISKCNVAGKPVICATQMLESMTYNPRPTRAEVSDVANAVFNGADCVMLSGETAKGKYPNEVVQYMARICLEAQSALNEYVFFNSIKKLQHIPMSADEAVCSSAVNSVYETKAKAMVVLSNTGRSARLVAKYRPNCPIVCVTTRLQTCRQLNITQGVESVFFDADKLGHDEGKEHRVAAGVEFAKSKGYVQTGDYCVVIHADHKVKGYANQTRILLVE
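In 50 mM imidazole pH 7.2 with 7 mM MgCl2, LmPK (0.1 nM) turned over PEP (0.5 mM) and ADP (0.1 mM) for 1 h at room temperature. Luciferase read-out of ATP.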
Vaccinia Venus = vaccinia inhibition (Venus reporter); Potency, µM (series often up to 36.5 µM), hits mostly inhibitors; Vaccinia virus Venus reporter expression, fluorescence; 330,000 tested, 0.46% active; AID 720580; calls by dose curve; tested in A549 cells; note: nearly all actives have a fitted effect of over 30% in size
HCMV antiviral = inhibitors of human cytomegalovirus | HFF cells, HCMV-luciferase reporter, 72 h; stronger effect = lower value | activity change, negative = inhibition, % at 57.5 µM | 410,000 tested, 4.5% active; in the data active = activity change below about -60%; inconclusive = no clear call, values can overlap the other calls; inactive = above about -39%
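Two-dose cell screen: HFF monolayers treated with compounds and infected with luciferase-expressing HCMV at 1 PFU/cell, 72 h at 37C, then lysed for luciferase measurement.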
Each line names hits and unclear results; the compound was inactive in the other large screens; ! = not active in a repeat. In the library only some 5% were active in any assay of this set; here they are far more common. Unless noted, calls come from the whole dose curve; as a rule, active = well fitted curve in the direction sought with a large enough effect; inconclusive = small, poorly fitted or top-dose-only effect, or another doubt; inactive = no such curve, though single readings can be large; an effect the other way counts as inactive or inconclusive.

N#Cc1cc2c(nc1SCC(=O)Nc1ccc(Cl)c(C(F)(F)F)c1)C1CCN2CC1	Vaccinia Venus inconclusive, HCMV antiviral -68 (no result: LmPK inhibitor)
COc1ccc(C2C(C(C)=O)=C(O)C(=O)N2c2ccc(O)cc2)cc1 (stereo not given)	none
C#CCn1c(=NC(=O)c2ccc(Cl)s2)sc2cccc(OC)c21	none
Cc1cc(C)c2ccc(N)nc2c1O	VACV mCherry inh 12.6µM, Vaccinia Venus inconclusive, HCMV antiviral -104.9
CC(=O)c1ccc(NC(=O)NC2CCCc3ccccc32)cc1 (stereo not given)	none (no result: VACV mCherry inh, Vaccinia Venus)
Cc1cccc(NC(=S)NNC(=O)c2ccc(O)cc2O)c1C	VACV mCherry inh inconclusive, HCMV antiviral -98.3
COc1cccc(C#Cc2c(CO)[nH]c3ccccc23)c1	none (no result: LmPK inhibitor)
COc1ccccc1C(=O)OCCc1ccccc1	HCMV antiviral -100.0 (no result: LmPK inhibitor)
O=C(N/N=C/c1ccoc1)c1ccc(Br)cc1	none (no result: VACV mCherry inh, Vaccinia Venus)
Cc1cccc(NC(=O)NNC(=O)c2cc3ccccc3cc2O)c1C	none
O=C(Nc1ccc(Cc2ccncc2)cc1)C1CCC(N2C(=O)C3C4C=CC(C4)C3C2=O)CC1 (stereo not given)	VACV mCherry inh inconclusive, HCMV antiviral -80
COc1ccc(N2CCN(C(CNC(=O)COc3ccccc3)c3ccco3)CC2)cc1 (stereo not given)	none (no result: LmPK inhibitor)
COc1cccc(C(=O)NC2CCCc3ccccc32)c1 (stereo not given)	none
O=C(NC1CCCc2ccccc21)c1c(F)cccc1Cl (stereo not given)	HCMV antiviral -67
COc1ccc(CN2CCN(C(=O)c3ccc(S(=O)(=O)NCc4ccco4)cc3)CC2)cc1	HCMV antiviral -83 (no result: LmPK inhibitor)
O=C(N/N=C\c1ccc([N+](=O)[O-])o1)C1COc2ccccc2O1 (stereo not given)	VACV mCherry inh inconclusive, Vaccinia Venus inconclusive, HCMV antiviral -84.2
O=C1C2C3C=CC(C3)C2C(=O)N1c1ccc(Cc2ccncc2)cc1 (stereo not given)	HCMV antiviral -67
CC1CN(CC(=O)NCc2ccc3c(c2)OCO3)Cc2cc(Cl)ccc2O1 (stereo not given)	none (no result: Tb PYK inh, LmPK inhibitor, HCMV antiviral)
CCCC(=O)OC/C(O)=C(\C#N)c1nc2ccccc2[nH]1	HCMV antiviral -73.2
COc1ccccc1CCn1cnc(C)c1CC(C)C	none (no result: LmPK inhibitor)
C[C@@H]1CN([C@H](C)CO)C(=O)CCCn2nncc2CO[C@H]1CN(C)S(=O)(=O)c1ccccc1	none (no result: LmPK inhibitor)
COc1ccc(Nc2ncnc3sccc23)cc1	none
O=C(O)CCSc1nc2ccccc2n1CCOc1ccccc1	none
O=c1c(=O)n(-c2ccc(F)c(F)c2)ccn1Cc1ccc(F)cc1Cl	none (no result: LmPK inhibitor)
C=CCN1CCc2cccc3c2[C@H]1Cc1ccc(O)c(O)c1-3	VACV mCherry inh inconclusive, Tb PYK inh inconclusive, LmPK inhibitor 1.6µM
Cc1ccc(NC(=O)CSc2nc3ccccc3c(=O)n2CCCN2CCCCC2)cc1Cl	VACV mCherry inh inconclusive, Vaccinia Venus inconclusive, HCMV antiviral -97
COc1cc(C(=O)OCc2cc3ccccc3[nH]c2=O)cc(OC)c1OC	HCMV antiviral -86.1 (no result: VACV mCherry inh)
O=C(c1cc(C(F)(F)F)cc(C(F)(F)F)c1)N1CCC2(CC1)CN(Cc1ccncc1)C2	none (no result: VACV mCherry inh, LmPK inhibitor, Vaccinia Venus, HCMV antiviral)
CCCCCc1ccc(-c2ccc(Br)cc2)nc1	none (no result: LmPK inhibitor)
C=C(NC(=O)C(=C)NC(=O)c1csc(C2=NC3c4csc(n4)C4NC(=O)c5csc(n5)C(C(C)(O)C(C)O)NC(=O)C5CSC(=N5)/C(=C/C)NC(=O)C(C(C)O)NC(=O)c5csc(n5)C3(CC2)NC(=O)C(C)NC(=O)C(=C)NC(=O)C(=C)NC(=O)C(C(C)C)NC2C=Cc3c(C(C)O)cc(nc3C2O)C(=O)OC4C)n1)C(N)=O (stereo not given)	HCMV antiviral -98 (no result: LmPK inhibitor)
Cc1cc(C(=O)CSc2nnnn2-c2ccc(O)cc2)c(C)n1Cc1ccc2c(c1)OCO2	none (no result: VACV mCherry inh, Vaccinia Venus)
Cc1c(N=C2NC(=O)C(CC(=O)Nc3ccc(Cl)cc3)S2)c(=O)n(-c2ccccc2)n1C (stereo not given)	none (no result: VACV mCherry inh)
Cc1nn(CC(=O)Nc2cccc(C(F)(F)F)c2)c(=O)c2cccn12	none
CCCCCc1c(-c2ccc(OC)cc2)ncn1CCc1ccccc1OC	VACV mCherry inh inconclusive, Vaccinia Venus inconclusive, HCMV antiviral -94 (no result: LmPK inhibitor)
CCOc1ccc(N(CC(=O)Nc2c(C)n(C)n(-c3ccccc3)c2=O)S(=O)(=O)c2ccc(F)cc2)cc1	HCMV antiviral -66
CC(Oc1ccc(Cl)cc1)/C(N)=N/O (stereo not given)	none
Cc1ncoc1C(=O)NCc1nc(-c2cccc(NC(=O)c3ccccn3)c2)oc1C	none (no result: Tb PYK inh, LmPK inhibitor, HCMV antiviral)
CCOC(=O)c1cnc(-n2nc(C)cc2C)nc1NNc1ncc(-c2ccccc2)cn1	VACV mCherry inh inconclusive, Vaccinia Venus inconclusive (no result: HCMV antiviral)
CC(C)N(CC(=O)Nc1ccc(Cl)cc1C(F)(F)F)C(=O)CCl	VACV mCherry inh inconclusive, HCMV antiviral -99
COc1cc(-c2ccc3ncc(-c4cccc(C(F)(F)F)c4)n3n2)cc(OC)c1OC	HCMV antiviral -94.9 (no result: VACV mCherry inh, Tb PYK inh, LmPK inhibitor, Vaccinia Venus)
N#CC1CN(Cc2ccccc2)CN(Cc2ccccc2)C1	HCMV antiviral -62.5
C=CCSc1nnc(NC(=O)C2=COCCO2)s1	none (no result: LmPK inhibitor)
CC1CCN(S(=O)(=O)c2cc(C(=O)NCc3ccc(N(C)C)cc3)n(C)c2)CC1	none (no result: LmPK inhibitor)
CCCOc1ccc(-c2cn3ccccc3n2)cc1	LmPK inhibitor inconclusive, HCMV antiviral -63.9 (no result: VACV mCherry inh, Vaccinia Venus)
COc1ccc(-c2cc(C3CCN(c4cc(Cl)nc(N)n4)CC3)[nH]n2)cc1	HCMV antiviral -60.2 (no result: VACV mCherry inh, Vaccinia Venus)
O=S(=O)(c1ccccc1)N(CC(O)Cn1c2ccccc2c2ccccc21)c1ccccc1 (stereo not given)	Vaccinia Venus 10µM (no result: VACV mCherry inh)
COc1ccccc1NC(=O)COC(=O)c1ccc2c(c1)nc(C)n2-c1ccccc1	none
COC(=O)C1=C(C)N(Cc2cccc(C(F)(F)F)c2)C(=NCc2ccccc2C(F)(F)F)NC1c1cccc(F)c1 (stereo not given)	HCMV antiviral -78 (no result: VACV mCherry inh, Tb PYK inh, LmPK inhibitor, Vaccinia Venus)
COc1ccc(-c2cnc3c(NC=O)cc(-c4ccccc4OC)cn23)cc1OC	VACV mCherry inh inconclusive, Vaccinia Venus inconclusive, HCMV antiviral -79.7 (no result: LmPK inhibitor)
CC(=O)Nc1ccc(C(=O)CN2C(=O)NC3(CCCc4ccccc43)C2=O)c(F)c1 (stereo not given)	none (no result: LmPK inhibitor)
c1ccc2c(Nc3ccc4c(c3)OCCO4)c3c(nc2c1)CCCC3	VACV mCherry inh inconclusive, Vaccinia Venus inconclusive, HCMV antiviral -72.9
Cc1sc2c3ccsc3ccc2[n+]1C	Tb PYK inh 8.91µM
COc1cccc(Nc2sc(C(=O)c3ccc(F)cc3)c(N)c2C(=O)NCc2ccc(Cl)cc2)c1	none (no result: LmPK inhibitor)
COc1ccc(-c2nn(-c3ccccc3)cc2/C=N/NC(=O)c2ccc3c(c2)OCO3)cc1	none (no result: VACV mCherry inh, Tb PYK inh, Vaccinia Venus, HCMV antiviral)
COc1ccc2c(C)cc(SCn3nnc4ccccc4c3=O)nc2c1	HCMV antiviral -65.5
N#Cc1cc2c(nc1SCC(=O)Nc1cc(Cl)ccc1Cl)C1CCN2CC1	HCMV antiviral -88 (no result: VACV mCherry inh, Vaccinia Venus)
Cc1cccc(C(=O)c2cn[nH]c2-c2ccc(C)cc2O)c1	none
CCc1nnc(SCc2ccc(F)cc2Cl)c2cc3sccc3n12	HCMV antiviral inconclusive (no result: LmPK inhibitor)
OC(Cc1ccnc2ccccc12)C(Cl)(Cl)Cl (stereo not given)	HCMV antiviral -80 (no result: LmPK inhibitor)
Cc1c(CC(=O)NCCc2ccccc2)c(=O)oc2c(C)c3occ(C(C)(C)C)c3cc12	HCMV antiviral inconclusive (no result: LmPK inhibitor)
COc1ccc(NC(=O)C2C(c3ccc4c(c3)OCO4)=Nc3ccccc3N2C(C)=O)cc1 (stereo not given)	VACV mCherry inh inconclusive (no result: Tb PYK inh, LmPK inhibitor)
O=C(C1CCCN(S(=O)(=O)c2ccccc2)C1)N1CCCCCC1 (stereo not given)	HCMV antiviral inconclusive
C=C(NC(=O)C(=C)NC(=O)c1csc(C2=NC3c4csc(n4)C4NC(=O)c5csc(n5)C(C(C)(O)C(C)O)NC(=O)C5CSC(=N5)C(=CC)NC(=O)C(C(C)O)NC(=O)c5csc(n5)C3(CC2)NC(=O)C(C)NC(=O)C(=C)NC(=O)C(C)NC(=O)C(C(C)CC)NC2C=Cc3c(C(C)O)cc(nc3C2O)C(=O)OC4C)n1)C(N)=O (stereo not given)	none (no result: Tb PYK inh, LmPK inhibitor, HCMV antiviral)
CCOc1ccc(CCN2C(=S)N([C@@H](CC(C)C)CN3CCCC3CN3C(=S)NC[C@@H]3Cc3ccccc3)C[C@@H]2CC(C)C)cc1 (stereo not given in full)	HCMV antiviral inconclusive (no result: LmPK inhibitor)

Source: PubChem (National Center for Advancing Translational Sciences (NCATS))
